In PubChem BioAssay AID602163 (The Scripps Research Institute Molecular Screening Center, 2012):
About 1,100 (0.31%) of roughly 360,000 compounds were called active. Rule as the data show it: active = activation above about 7.5%; inactive = the rest. The full list was thinned out, with actives kept by preference.

System: Methionine sulfoxide reductase A (Bos taurus)
Assay: bovine MsrA enzyme activators, primary screen, biochemical, absorbance, HTS (AID 602163);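 also: 0% = vehicle and 100% = reference activator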
Settings: purified bovine MsrA, absorbance read-out; at 10.6 µM; hits give high values

activation, active:
CC(=O)NC(Cc1c[nH]c2ccccc12)C(=O)O (stereo not drawn) 9.9%, O=C(NC1=CC(=O)c2ccccc2C1=O)c1ccccc1 18.2%, O=C(CSc1n[nH]c(-c2cccs2)n1)N1CCCCC1 8.31%, COc1ccc([C@H]2CC(=O)C=C(/C=C/c3ccccc3)C2)cc1 8.06%, O=C(O)c1ccccc1-c1ccccc1C(=O)Nc1cccc2ccccc12 11.4%, O=C(O)c1ccccc1NC(=O)c1ccccc1-c1ccccc1C(=O)O 7.87%, Cn1nnnc1SCC(=O)N1CCN(Cc2ccccc2)CC1 10.8%, O=C(NCc1ccccc1)C1c2ccccc2OCC(=O)N1C1CC1 (stereo not drawn) 8.21%, O=c1c2cc(Br)ccc2nc(-c2cccc(Cl)c2)n1O 8.68%, O=C(O)C1CCCCC1C(=O)Nc1ccc(Cl)cc1 (stereo not drawn) 9.28%, CSCCC1NC(=O)N(CC(=O)Nc2cccc(S(=O)(=O)N3CCCCCC3)c2)C1=O (stereo not drawn) 15.5%, CC1(C)S[C@@H]2[C@H](NC(=O)COc3ccccc3)C(=O)N2C1C(=O)OCc1ccccc1 (stereo partly drawn) 8.55%, CCCN(CC(=O)Nc1ccccc1C)C(=O)c1ccc2[nH]c3c(c2c1)CC(C)CC3 (stereo not drawn) 17.2%, Cc1ccc(C)c(NC(=O)CSc2nnc(Cc3cccn3C)n2-c2ccc(F)cc2)c1 9.61%

activation, inactive:
O=C(N[C@@H](Cc1c[nH]c2ccccc12)C(=O)O)OCC1c2ccccc2-c2ccccc21 0.63%, CC(=O)NC(Cc1c[nH]c2ccccc12)C(=O)NCCc1ccccc1 (stereo not drawn) -3.82%, NS(=O)(=O)c1cccc(NC(=O)CC23CC4CC(CC(Br)(C4)C2)C3)c1 -2.66%, C#CCO[C@@H]1C[C@H](n2cnc3c(=O)[nH]c(NC(=O)C(C)C)nc32)O[C@@H]1CO -0.46%, C/C(=N\NC(=O)c1ccc(C)cc1)C1C(=O)c2ccccc2C1=O -5.75%, COc1cc(NC(=O)c2ccccc2)c(OC)cc1NC(=O)Cc1ccccc1 0.53%, O=C(CSCc1c(Cl)cccc1Cl)NN1C(=O)c2ccccc2C1=O -2.13%, O=C(COC(=O)Cc1ccc(Br)cc1)Nc1ccc(N2CCOCC2)cc1 -1.14%, O=C(CSc1ncccn1)N1CCCC1 -3.29%, Cn1c(SCC(=O)N2CCCC2)nnc1-c1cccs1 -0.73%, CCCCn1c(N)c(N(CC(C)C)C(=O)CSc2ccc([N+](=O)[O-])cc2)c(=O)[nH]c1=O -3.75%, COc1ccc([C@H]2CC(=O)C=C(/C=C/c3ccc(Cl)cc3)C2)cc1 -1.21%, COc1ccc([C@H]2CC(=O)C=C(c3ccc(C)cc3)C2)cc1 -3.05%, O=C(Nc1cccn(Cc2c(Cl)cccc2Cl)c1=O)c1ccc(Cl)cc1 2.68%, CC(Sc1nnc(CNC(=O)c2ccccc2F)n1C)C(=O)Nc1nccs1 (stereo not drawn) 0.09%, O=C(O)c1ccccc1-c1ccccc1C(=O)Nc1ccccc1Br -10.3%, O=C(O)c1ccccc1-c1ccccc1C(=O)NCCc1ccccc1 -13.5%, O=C(O)c1ccccc1-c1ccccc1C(=O)Nc1nccs1 -2.03%, O=C(Nc1ccccc1F)c1ccccc1-c1ccccc1 -1.97%, N#Cc1ccc(OCCN2C(=O)NC3(CCSC3)C2=O)cc1 (stereo not drawn) -0.26%, O=C(CSc1ccccc1)Nc1cccc(S(=O)(=O)N2CCCCC2)c1 -2.42%, COc1ccc([C@H]2N[C@]3(CCCN(CC4CCCCC4)C3=O)[C@H]3C(=O)N(C)C(=O)[C@@H]23)cc1 -4.49%, CCN(CC)S(=O)(=O)c1ccc(OC(C)C)c(N)c1 -3.46%, Cc1cccc(-n2cnc(C(=O)NNC(=S)Nc3ccccc3)c2)n1 -2.6%, CCOc1ccc2[nH]c(=O)c(CN(CCCO)C(C)=O)cc2c1 -0.13%, COc1ccc(NC(=O)CN(C)C(=O)/C=C/c2cn(Cc3ccccc3)nc2-c2cccnc2)cc1 -3.42%, CCOC(=O)C1CCN(C(=O)c2cccc(S(=O)(=O)N(CC)c3ccccc3)c2)CC1 -8.63%, COc1ccc(NC(=O)COC(=O)CNC(=O)C2CCCCC2)cc1 -4.73%, O=C(NC1CCCC1)C1c2ccccc2OCC(=O)N1Cc1ccccc1 (stereo not drawn) -2.39%, O=C1CCC(C(=O)N2CCC(O)(c3ccccc3)CC2)CN1CCc1ccccc1 (stereo not drawn) -3.3%, CN(C(=O)c1cccc(NC(=O)Cc2ccc(NC(=O)C3CCCN(C(=O)C4CCCC4)C3)cc2)c1)C1CCC1 (stereo not drawn) -1.96%, COc1ccc(CN(C)C(=O)Cc2c[nH]c3ccccc23)c(OC)c1OC -0.09%, Cc1cc(OC(C)C(=O)Nc2ccc(S(=O)(=O)Nc3onc(C)c3C)cc2)cc(C)c1Cl (stereo not drawn) -4.68%, CN(/C(=N/S(=O)(=O)c1cccs1)c1ccccc1)c1ccc(O)cc1 -3.66%, COC(=O)c1ccccc1NC(=O)C1(S(=O)(=O)c2ccc(Cl)cc2)CC1 -4.86%, CN1CCN(c2ccc3c(c2)OC[C@H](Cc2ccccc2)NS3(=O)=O)CC1 -2%, Brc1ccc(-c2n(-c3ccccn3)c3ccccc3[n+]2-c2ccccn2)cc1 -3.31%, Cc1ccc(NC(=O)c2cc([N+](=O)[O-])ccc2Cl)c(O)c1 -10%, COc1ccc(C(=O)NCC2CCCO2)cc1S(=O)(=O)NCc1ccc(Cl)cc1 (stereo not drawn) -6%, CCOC(=O)[C@H]1Nc2ccc(Cl)cc2[C@@H]2[C@H]1C1CC(c3ccccc31)N2C(=O)OCc1ccccc1 (stereo partly drawn) -4.81%, COc1ccc2cc(C(=O)C3CCCN(C(=O)c4sc(C)nc4C)C3)ccc2c1 (stereo not drawn) -0.96%, CSc1ccc(Cl)c(C(=O)OCC(=O)N2CC(C)OC(C)C2)c1 (stereo not drawn) 1.67%, Cn1c(=O)c2[nH]c(NCC3CCCO3)nc2n(-c2ccccc2)c1=O (stereo not drawn) -0.78%, O=C(NC1CCc2ccccc21)C12CN(Cc3ccccc3)CC1C(c1cccc([N+](=O)[O-])c1)=NO2 (stereo not drawn) -4.81%, C/C(Cc1ccccc1)=N\NC(=O)CNC(=O)c1ccc2c(c1)OCCO2 -1.01%, COc1cc(OC)cc(-c2c(C#Cc3ccsc3)c3cc(-c4ccc(SC)cc4)ccc3n2C)c1 -0.65%, Cc1ccc(S(=O)(=O)N(CC(=O)NN=C2CCN(C)CC2)c2ccc(F)cc2)cc1 -2.23%, CCS(=O)(=O)c1ccc2c(c1)N(S(=O)(=O)c1ccccc1)CC(C(=O)O)O2 (stereo not drawn) -3.49%, CSC1=NCCN1C(=O)Cc1cccc2ccccc12 -1.62%
